These results are taken from PubChem BioAssay (EPA / NIEHS).

The nature of assay [1]: TOX21_p53_BLA_p2_viability: Viability Assessment in the Tox21 HCT-116 p53 Agonism Beta-lactamase Assay, Phase 2 (AID 2283591).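 Note: actives lower the ATP signal meaning cytotoxicity.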 The essentials:
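Cytotoxicity readout: CellTiter-Glo ATP luminescence, 30 min at room temperature, after the beta-lactamase read. Cells were HCT116 exposed 16 h at 37C to compounds pin-transferred at 217-fold dilution from DMSO stocks.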

Assay [2] addresses Cellular tumor antigen p53 (Homo sapiens) (UniProt P04637). In words: TOX21_p53_BLA_p2_ratio: Tox21 HCT-116 p53 Agonism Beta-lactamase Assay, Ratio, Phase 2 (AID 2283592). The essentials:
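Read-out is the blue/green (460/530 nm, 405 nm excitation) ratio after 2 h CCF4-AM loading, fitted as gain versus DMSO. Compounds, pinned at 217-fold dilution from DMSO stocks, stayed 16 h on HCT-116 beta-lactamase reporter cells seeded 5 h earlier.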

A short description of assay [3]: TOX21_p53_BLA_p3_viability: Viability Assessment in the Tox21 HCT-116 p53 Agonism Beta-lactamase Assay, Phase 3 (AID 2283593).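 Note: cells exposed to compound for 16 h before reading.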 In outline: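 Cellular ATP was quantified by CellTiter-Glo luminescence, read after 30 min at room temperature. Beforehand, HCT116 cells (4000/well) received compound 5 h post-seeding, 217-fold diluted from DMSO, then incubated 16 h at 37C.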

Assay [4] concerns the target Cellular tumor antigen p53 (Homo sapiens) (UniProt P04637). In words: TOX21_p53_BLA_p3_ratio: Tox21 HCT-116 p53 Agonism Beta-lactamase Assay, Ratio, Phase 3 (AID 2283596). In outline: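 Cells were seeded at 4000/well, rested 5 h at 37C, then dosed with DMSO compound solutions (217-fold dilution) for 16 h. CCF4-AM substrate was loaded for 2 h at room temperature, and the 460/530 nm emission ratio was fitted for gain of signal versus DMSO.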

Assay [5] is described as follows: TOX21_p53_BLA_p4_viability: Viability Assessment in the Tox21 HCT-116 p53 Agonism Beta-lactamase Assay, Phase 4 (AID 2283597).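 Note: hits lower the luminescence signal meaning cytotoxicity.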 In outline: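 Cytotoxicity as reduced cellular ATP (CellTiter-Glo luminescence, 30 min room temperature), measured in the same wells following the CCF4 FRET p53 reading. Human HCT-116 cells received compounds in DMSO (217-fold dilution) for 16 h.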

Assay [6] concerns the target Cellular tumor antigen p53 (Homo sapiens) (UniProt P04637). The assay is described as follows: TOX21_p53_BLA_p5_ratio: Tox21 HCT-116 p53 Agonism Beta-lactamase Assay, Ratio, Phase 5 (AID 2283599). In outline: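 Beta-lactamase reporter ratio (blue 460 nm over green 530 nm, 405 nm excitation) after 2 h CCF4-AM loading, in HCT-116 cells exposed 16 h at 37 C to compounds pinned at 217-fold dilution. Increases relative to DMSO baseline scored.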

Assay [7] is described as follows: TOX21_p53_BLA_p5_viability: Viability Assessment in the Tox21 HCT-116 p53 Agonism Beta-lactamase Assay, Phase 5 (AID 2283600). In outline:
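Viability came from CellTiter-Glo ATP luminescence, read after 30 min at room temperature. Before this, HCT-116 p53-bla cells (4000/well) had 16 hours of compound exposure at 37C, with DMSO stocks diluted 217-fold on transfer.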

For assay [8], the target named is Cellular tumor antigen p53 (Homo sapiens) (UniProt P04637). The assay is described as follows: TOX21_p53_BLA_p4_ratio: Tox21 HCT-116 p53 Agonism Beta-lactamase Assay, Ratio, Phase 4 (AID 2283601). In outline: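 Signal is the blue/green (460nm/530nm) ratio of cleaved versus uncleaved CCF4-AM substrate, read after 2 h substrate loading. Cells were HCT116 carrying the p53-responsive beta-lactamase reporter, dosed 16 h at 37C, 5% CO2; CellTiter-Glo measured in parallel.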

Assay [9] concerns the target PGR (gene 5241) (UniProt P06401). The assay is described as follows: TOX21_PR_BLA_Followup_Antagonist_ratio: Tox21 HEK293 Progesterone Receptor (PR) Antagonism Beta-lactamase Follow-Up Assay, Ratio (AID 2283934).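 Note: PR-UAS-bla HEK293T cells stimulated with 1 nM R5020 agonist for 16 hr.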 The essentials: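 Readout is the blue/green (ch2/ch1) substrate cleavage ratio after 2 hours at room temperature, following 16 hr co-treatment of PR-bla HEK293T cells with compound and 1nM promegestone. Multiplexed CellTiter-Glo viability flags cytotoxicity; DMSO baseline.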

Assay [10] is described as follows: TOX21_PR_BLA_Followup_Agonist_viability: Viability Assessment in the Tox21 HEK293 Progesterone Receptor (PR) Agonism Beta-lactamase Follow-Up Assay (AID 2283935).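 Note: signal loss means lower viability so actives are cytotoxic.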 The essentials: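 Run multiplexed with the beta-lactamase FRET read, this endpoint measures ATP by CellTiter-Glo luminescence (30 min, room temperature). PR-UAS-bla HEK293T cells received compound 6 hr after plating and were then incubated 16 hr at 37C in 2% stripped serum.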

Assay [11] in a line: TOX21_PR_BLA_Followup_Antagonist_viability: Viability Assessment in the Tox21 HEK293 Progesterone Receptor (PR) Antagonism Beta-lactamase Follow-Up Assay (AID 2283936).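 Note: cells exposed to compound with R5020 agonist for 16 h; hits lower the luminescence signal meaning cytotoxicity.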 In outline:
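PR-UAS-bla HEK293T cells in medium with 2% charcoal-stripped FBS were treated with compounds plus R5020 for 16 hr at 37C. After the beta-lactamase read, CellTiter-Glo was added to the same wells and luminescence read after 30 min at room temperature.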

The target of assay [12] is PGR (gene 5241) (UniProt P06401). The assay is described as follows: TOX21_PR_LUC_Followup_Agonist: Tox21 HEK293 Progesterone Receptor (PR) Agonism Luciferase Follow-Up Assay (AID 2283937; active = hit-call score of the fitted dose curve at least 0.9, where 1 is the maximum; inactive = score below 0.9). The essentials:
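Agonism scored as luciferase induction over DMSO, read by ONE-Glo after 30 min at RT. Compounds were incubated 16 h at 37C on HEK293-PR-A-luc cells (3,000/well, pre-plated 5 h) previously grown 5 days in charcoal-stripped serum.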

For assay [13] the target is unchanged. In words: TOX21_PR_LUC_Followup_Antagonist: Tox21 HEK293 Progesterone Receptor (PR) Antagonism Luciferase Follow-Up Assay (AID 2283938).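 Note: curve fitted upward as signal gain over DMSO baseline despite antagonist label.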 In outline: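 Luminescence from ONE-Glo was measured 30 min after reagent addition, following 16 h exposure of HEK293-PR-A-luc cells (3,000/well, plated 5 h earlier) to DMSO-dissolved compounds at 37C; DMSO served as baseline.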

A short description of assay [14]: TOX21_PR_LUC_Followup_Agonist_viability: Viability Assessment in the Tox21 HEK293 Progesterone Receptor (PR) Agonism Luciferase Follow-Up Assay (AID 2283941).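 Note: loss of signal means cytotoxicity so actives lower viability.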 In outline:
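Cytotoxicity counter-readout in the PR-A luciferase reporter line HEK293, with 16 h compound exposure at 37C after cells were cultured in charcoal-stripped serum. Cellular ATP quantified by CellTiter-Glo luminescence.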

“And” between values parts separate entries of the source, which are not always exact repeats. Equal entries are not always repeated. Inconclusive results are not listed. The source made the active and inactive calls. Rule for the calls, unless noted: active = hit-call score of the fitted dose curve at least 0.9, where 1 is the maximum; inconclusive = response in the unintended direction; inactive = score below 0.9.

Sequence of Cellular tumor antigen p53 (Homo sapiens) (P04637 whole entry, looked up): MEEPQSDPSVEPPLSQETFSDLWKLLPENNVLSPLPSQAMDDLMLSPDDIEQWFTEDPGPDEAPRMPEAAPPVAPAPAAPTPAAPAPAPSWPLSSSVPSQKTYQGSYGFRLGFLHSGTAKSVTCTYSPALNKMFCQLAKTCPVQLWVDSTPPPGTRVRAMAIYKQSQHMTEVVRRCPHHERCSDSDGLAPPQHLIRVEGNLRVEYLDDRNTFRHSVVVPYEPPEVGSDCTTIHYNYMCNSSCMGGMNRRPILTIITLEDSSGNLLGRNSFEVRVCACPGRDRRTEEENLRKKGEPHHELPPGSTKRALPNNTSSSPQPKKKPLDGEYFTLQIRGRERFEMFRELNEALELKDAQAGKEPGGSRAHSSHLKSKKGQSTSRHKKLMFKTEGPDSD
Sequence of PGR (gene 5241) (P06401 whole entry, looked up): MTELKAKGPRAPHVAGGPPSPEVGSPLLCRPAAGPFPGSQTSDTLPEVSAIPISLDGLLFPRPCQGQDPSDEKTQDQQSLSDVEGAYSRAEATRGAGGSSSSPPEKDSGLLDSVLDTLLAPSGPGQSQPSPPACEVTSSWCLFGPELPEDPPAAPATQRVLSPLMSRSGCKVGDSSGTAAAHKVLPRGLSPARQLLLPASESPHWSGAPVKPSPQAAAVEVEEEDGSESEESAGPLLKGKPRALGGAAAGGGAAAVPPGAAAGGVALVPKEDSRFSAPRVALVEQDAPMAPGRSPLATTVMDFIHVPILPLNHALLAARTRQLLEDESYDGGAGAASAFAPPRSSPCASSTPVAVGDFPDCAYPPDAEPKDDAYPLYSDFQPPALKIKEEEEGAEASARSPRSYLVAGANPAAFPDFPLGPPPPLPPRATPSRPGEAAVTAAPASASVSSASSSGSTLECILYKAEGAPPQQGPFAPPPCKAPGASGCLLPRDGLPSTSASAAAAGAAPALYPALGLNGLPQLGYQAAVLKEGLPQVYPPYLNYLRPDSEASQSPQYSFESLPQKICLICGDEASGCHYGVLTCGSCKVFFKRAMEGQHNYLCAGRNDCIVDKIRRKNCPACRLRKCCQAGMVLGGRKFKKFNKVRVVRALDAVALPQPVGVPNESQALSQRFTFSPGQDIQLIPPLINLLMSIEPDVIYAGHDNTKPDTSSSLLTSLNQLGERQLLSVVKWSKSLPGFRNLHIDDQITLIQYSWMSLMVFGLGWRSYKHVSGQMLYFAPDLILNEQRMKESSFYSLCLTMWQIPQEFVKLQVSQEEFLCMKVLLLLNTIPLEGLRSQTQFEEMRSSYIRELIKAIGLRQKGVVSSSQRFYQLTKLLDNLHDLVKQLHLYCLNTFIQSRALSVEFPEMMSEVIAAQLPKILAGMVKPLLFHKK

In the case of `C[C@@H](NCCCc1cccc(C(F)(F)F)c1)c1cccc2ccccc12`, the concentration at half-maximal activity (AC50) in [1] was 21.4 µM (active); in assay [2], 39 µM (active); in assay [3], 30 µM (active); in assay [4] it was 40.2 µM (active); in assay [5] it was 15.2 µM (active); in assay [8] it was 25100 nM (active). For the same compound, the result in assay [6] and in assay [7] was inactive.
Turning to `COc1cc([C@@H]2c3cc4c(cc3C(O[C@@H]3O[C@@H]5COC(c6cccs6)O[C@H]5[C@H](O)[C@H]3O)C3COC(=O)[C@@H]32)OCO4)cc(OC)c1O` (stereo partly specified), the call in [1], in assay [3], in assay [5] and in [7] was inactive. Moreover, the AC50 in assay [2] is 0.717 µM (active); in [4] it was 0.939 µM (active); in assay [6], 886 nM (active); in assay [8], 841 nM (active).
Consider `C=C1C(CCl)(CCl)C2(Cl)C(Cl)C(Cl)C1(Cl)C2(Cl)Cl` (stereo unspecified), for which the AC50 in [1] was 50.6 µM (active) and 13.5 µM (active); in assay [2], 76.7 µM (active) and 35.7 µM (active); in [3], 45.6 µM (active) and 12 µM (active); in assay [4] it was 86.4 µM (active) and 20.9 µM (active); in assay [5], 67.2 µM (active) and 17.1 µM (active); in assay [6], 68.4 µM (active) and 24.1 µM (active). For the same compound, the AC50 is 45.6 µM (active) and 15.7 µM (active) in [7]; 86.6 µM (active) and 36.1 µM (active) in assay [8]; 23 µM (active) with PGR (gene 5241) [9]; 8.97 µM (active) with PGR (gene 5241) [12]. For the same compound, the outcome (in [10]; in [11]; with PGR (gene 5241) [13]) was inactive.
With `Cc1onc(-c2c(F)cccc2Cl)c1C(=O)N[C@@H]1C(=O)N2[C@@H]1SC(C)(C)[C@@H]2C(=O)O`, the compound was classed as inactive in assay [1], in assay [2], in assay [3], in [4], in assay [5] and in [6]. The result in [7] and in assay [8] was inactive.
With `O=C(Nc1ccc(Cl)c(Cl)c1)C1CC1`, the compound was classed as inactive in assay [1], in [2], in assay [3], in [4], in [5] and in assay [6]. Also, the outcome (in [7]; in assay [8]; with PGR (gene 5241) [9]; in assay [10]; in assay [11]; with PGR (gene 5241) [12]) was inactive. For the same compound, the call (with PGR (gene 5241) [13]; in [14]) was inactive.
Turning to `CC(=O)c1cccc([N+](=O)[O-])c1`, the outcome in [1], in assay [2], in [3], in assay [4], in [5] and in assay [6] was inactive. The result in assay [7] and in [8] was inactive.
For the compound `CC(C)C[C@H](NC(=O)[C@H](CCc1ccccc1)NC(=O)CN1CCOCC1)C(=O)N[C@@H](Cc1ccccc1)C(=O)N[C@@H](CC(C)C)C(=O)[C@@]1(C)CO1`, the AC50 in [1] is 0.757 µM (active); in [2], 0.108 µM (active); in [3] it was 1.09 µM (active); in assay [4] it was 0.121 µM (active); in [5], 0.759 µM (active); in [6], 203 nM (active). In addition, the AC50 was 1 µM (active) in [7], 109 nM (active) in assay [8], 15.9 µM (active) with PGR (gene 5241) [9] and 8.16 µM (active) in the assay with PGR (gene 5241) [13]. Also, the call (in assay [10]; in [11]; in the assay with PGR (gene 5241) [12]) was inactive.
`NC(=O)n1c(O)c(C(=O)c2cccs2)c2cc(Cl)ccc21`: the compound was called inactive (in assay [1]; in [3]; in [5]; in assay [7]; in assay [8]; with PGR (gene 5241) [9]). Besides, the compound was called inactive (in assay [10]; in assay [11]; with PGR (gene 5241) [12]; in assay [14]). The AC50 is 26.9 µM (active) in assay [2], 20.4 µM (active) in [4], 34400 nM (active) in assay [6] and 17.3 µM (active) with PGR (gene 5241) [13].

The AC50 is the concentration at which the activity in the assay is half-maximal.
